From PubChem BioAssay (NCATS)
Inconclusive results are not listed. A call without a number means that no potency is given here. Unmarked numbers belong to inactive results. Calls of active or inactive are those of the source. The call rests on the fitted dose curve; in most records, active means well fitted cell-killing curve with a large enough effect; inconclusive means small, poorly fitted or top-dose-only effect, or effect the other way; inactive means flat fitted curve, though single readings scatter.

tested on: PA-1; assay: Primary qHTS to identify gynecologic anti-cancer compounds using libraries of approved drugs and bioactive compounds (AID 1345084); details: Gynecologic cancer cell panel viability, ATPlite luminescence, 48 h; series mostly up to 57.5 µM; further: nearly all actives have a fitted effect of over 55% in size
Outline: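 Cells, 1,000 per well, plated 16 h, then exposed 48 h at 37 C to compounds. Viability by ATPlite luminescence after 15 min at room temperature.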

SMILES | Potency | activity change, negative = cytotoxicity
O=C(/C=C/c1ccc(O)cc1)O[C@H]1[C@@H]2C=CO[C@@H](O[C@@H]3O[C@H](CO)[C@@H](O)[C@H](O)[C@H]3O)[C@@H]2[C@@]2(CO)O[C@@H]12 | inactive | –
COCCN(C)Cc1ccc2nc3sc(C(=O)N(C)C4CCCCC4)cn3c2c1 | inactive | –
CC12CCC3c4ccc(O)cc4CCC3C1CCC2OC1OC(C(=O)O)C(O)C(O)C1O (stereo not given) | inactive | –
COc1cc(CCc2ccccc2)c(C(=O)O)c2c1CC(C(C)(C)O)O2 (stereo not given) | inactive | –
OCc1ccccc1O[C@@H]1O[C@H](CO)[C@@H](O)[C@H](O)[C@H]1O | inactive | –
CC/C=C\C[C@H]1C(=O)C=C[C@@H]1CCCCCCCC(=O)O | inactive | –
CC(NC(=O)CC(=O)O)c1nc2ccccc2c(=O)[nH]1 (stereo not given) | inactive | –
C[C@@H]1CC[C@]2(C(=O)O)CC[C@]3(C(=O)O)C(=CCC4[C@@]5(C)CC[C@H](O[C@@H]6O[C@@H](C)[C@H](O[C@@H]7O[C@H](CO)[C@@H](O)[C@H](O)[C@H]7O)[C@@H](O)[C@H]6O)C(C)(C)C5CC[C@]43C)C2[C@H]1C (stereo not given in full) | inactive | –
COc1ccc(C)c2sc(NC(=O)c3ccncc3)nc12 | inactive | –
NCCOCCOCCNC(=O)Cc1ccc(Nc2nc(NCc3ccc(F)cc3)nc(NCC3CCCCC3)n2)cc1 | inactive | –
Nc1nonc1C(=Nc1ccc(F)c(Cl)c1)NO | inactive | –
CNC(=O)c1ccc2cc([C@@]3(O)CCn4cncc43)ccc2c1 | inactive | –
O=C1NCc2nc3ccccc3c(=O)n2C1Cc1c[nH]c2ccccc12 (stereo not given) | inactive | –
CCCCCCc1cccc(NC(=O)[C@H](N)CCP(=O)(O)O)c1 | – | 2.71% [at 11.6 µM]
CC1CCC2C(C)(C)CC(C)(CO)C2(O)C1C(=O)O (stereo not given) | inactive | –
CC(C)(C)NCC(O)COc1cccc2c1CCCC2=O (stereo not given) | inactive | –
COC(=O)C1=CO[C@@H](O[C@@H]2O[C@H](CO[C@@H]3O[C@H](COC(=O)/C=C/c4ccc(O)cc4)[C@@H](O)[C@H](O)[C@H]3O)[C@@H](O)[C@H](O)[C@H]2O)[C@@H]2C(CO)=CC[C@H]12 | inactive | –
C=CC(C)(O)CC/C=C(\C)C(=O)OCC1OC(OC2CCC3(C)C(CCC4(C)C3CC=C3C5CC(C)(C)C(O)CC5(C(=O)O)CCC34C)C2(C)C)C(O)C(OC2OC(CO)C(O)C(OC3OC(CO)C(O)C(OC4OC(COC5OC(CO)C(O)C(O)C5O)C(O)C(O)C4O)C3O)C2O)C1O (stereo not given) | – | 15.1% [at 6.55 µM]
COC1C=C([C@@H]2CC=C3[C@@]4(C)C(CC[C@]32C)[C@@]2(C)C=CC(=O)C(C)(C)C2C[C@H]4OC(C)=O)C(=O)O1 (stereo not given in full) | inactive | –
Cc1c(N2C(=O)c3ccc(C(=O)O)cc3C2=O)c(=O)n(-c2ccccc2)n1C | inactive | –

SMILES | Potency | activity change, negative = cytotoxicity
CC[C@H]1OC(=O)[C@H](C)[C@@H](OC2C[C@@](C)(OC)[C@@H](O)[C@H](C)O2)[C@H](C)[C@@H](OC2O[C@H](C)C[C@H](NC)[C@H]2O)[C@](C)(O)C[C@@H](C)CN(C)[C@H](C)[C@@H](O)[C@]1(C)O (stereo not given in full) | inactive | –
C=C1C2(CCC(=O)OC2(C)C)CC(OC(=O)/C(C)=C/C)C2(C)C13OC14C(=O)OC(C)(C(=O)C12C(=O)OC4C)C3OC(C)=O (stereo not given) | inactive | –
C=C1C(=O)OC2/C=C(\C)CC/C=C(\C(=O)O)CC/C=C(\C)CCC12 (stereo not given) | inactive | –
CC(C)c1nc(N(C)S(C)(=O)=O)nc(-c2ccc(F)cc2)c1/C=C/[C@@H](O)C[C@@H](O)CC(=O)O | inactive | –
C=C1C[C@]23C[C@H]1CC[C@H]2[C@@]12C=C[C@H](O)[C@@](C)(C(=O)O1)[C@H]2[C@@H]3C(=O)O | inactive | –
COC1C2=C(COC2=O)C2(C)CCCC(C)(CO)C2C1OC(=O)c1ccccc1 (stereo not given) | inactive | –
CC1CCCC2OC2C(=O)c2c(O)cc(O)cc2CC(=O)O1 (stereo not given) | inactive | –
C[C@@H]1C(=O)O[C@H]2CC34[C@H]5C[C@@H](C(C)(C)C)C36[C@@H](OC(=O)[C@@H]6O)O[C@@]4(C(=O)O5)[C@]21O (stereo not given in full) | inactive | –
CC(C)C(C#N)O[C@@H]1O[C@H](CO[C@@H]2OC[C@](O)(CO)[C@H]2O)[C@@H](O)[C@H](O)[C@H]1O (stereo not given in full) | inactive | –
CC[C@H]1OC(=O)[C@H](C)[C@@H](O[C@H]2C[C@@](C)(OC)[C@@H](O)[C@H](C)O2)[C@H](C)[C@@H](O[C@@H]2O[C@H](C)C[C@H](N(C)C)[C@H]2O)[C@@](C)(O)C[C@@H](C)[C@@H]2N[C@@H](COCCOC)OC([C@H]2C)[C@]1(C)O | inactive | –
CCc1cc2c(=O)c(-c3nc4ccccc4s3)coc2c(CN2CCCCC2)c1O | inactive | –
C=C1C(=O)OC2CC(C)=C(C(C)CCCO[C@@H]3O[C@H](CO)[C@@H](O)[C@H](O)[C@H]3O)C(O)C12 (stereo not given in full) | inactive | –
CCC(C)/C=C(C)/C=C/C1=CC2=C(Cl)C(=O)C(C)(OC(C)=O)C(=O)C2=CN1CCCC(=O)O (stereo not given) | inactive | –
CC(=O)OC[C@@]12[C@H](O)C[C@]3(C)C(=CCC4[C@@]5(C)CC[C@H](O[C@@H]6O[C@H](C(=O)O)[C@@H](O[C@@H]7O[C@H](CO)[C@@H](O)[C@H](O)[C@H]7O)[C@H](O)[C@H]6O[C@@H]6O[C@H](CO)[C@@H](O)[C@H](O)[C@H]6O)[C@](C)(CO)C5CC[C@]43C)[C@@H]1CC(C)(C)[C@@H](OC(C)=O)[C@@H]2O (stereo not given in full) | – | 0.948% [at 11.6 µM]
COc1ccc([C@@H]2N[C@H](C(=O)O)Cc3c2[nH]c2ccccc32)cc1CN1CCN(c2ccccc2F)CC1 | inactive | –
CC1=CC(=O)CC(C)(C)C1(O)CCC(C)O (stereo not given) | inactive | –
COc1ccccc1[C@@H]1C2=C(CC(C)(C)CC2=O)Nc2n[nH]c(C(F)(F)F)c21 | inactive | –
CC(C)(OC1OC(CO)C(O)C(O)C1O)C1CCC(O)(CO)C2CC(O)C(C)(O)C2C1 (stereo not given) | inactive | –
CN1C(=O)c2ccccc2-n2c(nc3ccccc3c2=O)/C1=C/c1ccccc1 | inactive | –
CC(=O)OCC(=O)O[C@@H]1[C@H]2[C@@H](OC(=O)c3ccccc3)[C@@H](C)C[C@]2(O)[C@H](OC(C)=O)C2(C)[C@H]3CC(C)(C)C(=O)[C@@H]3CC1(OC(C)=O)[C@@H]2OC(C)=O (stereo not given in full) | inactive | –
